Rows were chosen to be rich in hits. Some 6.2% of all compounds tested hit in one or more screens of this group.
Luc counter: Counterscreen for Luciferase (Kinase-Glo TM) Inhibition; Luciferin 4-monooxygenase (Photuris pensylvanica), Q27757; Kinase-Glo luciferase, ATP luminescence, 8 min; Potency, µM (highest dose often 38.3 µM), without a hit: at the highest dose activity change, negative = inhibition, usual class: inhibitors; actives 0.28% (n = 200,000); AID 1379, 2008; note: nearly all actives have a fitted effect of over 60% in size
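Inhibition of Kinase-Glo luciferase light generation was assessed at 10 uM ATP in pH 7.2 imidazole buffer, with luminescence measured after eight minutes at ambient temperature.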
VP16 counter: VP16 counterscreen qHTS for inhibitors of ROR gamma transcriptional activity; Drosophila S2 Gal4-VP16 UAS-luciferase, luminescence, 20 h; Potency, µM (titrated, usually from 53.6 µM), for inactives: at the top dose activity, negative = inhibition, most hits filed as inhibitors; actives 3.5% (n = 310,000); AID 2546, 2010;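 note: Gal4-VP16 expression switched on by copper sulfate through the metallothionein promoter; nearly all actives have a fitted effect of over 50% in size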
RORgamma inh: qHTS for inhibitors of ROR gamma transcriptional activity; Nuclear receptor ROR-gamma (Mus musculus), P51450; Drosophila S2 Gal4-RORgamma UAS-luciferase reporter, 20 h; Potency, µM (series often up to 53.6 µM), without a hit: at the highest dose activity change, negative = inhibition, actives largely listed as inhibitors; actives 5.4% (n = 310,000); note: nearly all actives have a fitted effect of over 60% in size
Target sequence (P51450 whole entry, looked up, the tested form may be a part): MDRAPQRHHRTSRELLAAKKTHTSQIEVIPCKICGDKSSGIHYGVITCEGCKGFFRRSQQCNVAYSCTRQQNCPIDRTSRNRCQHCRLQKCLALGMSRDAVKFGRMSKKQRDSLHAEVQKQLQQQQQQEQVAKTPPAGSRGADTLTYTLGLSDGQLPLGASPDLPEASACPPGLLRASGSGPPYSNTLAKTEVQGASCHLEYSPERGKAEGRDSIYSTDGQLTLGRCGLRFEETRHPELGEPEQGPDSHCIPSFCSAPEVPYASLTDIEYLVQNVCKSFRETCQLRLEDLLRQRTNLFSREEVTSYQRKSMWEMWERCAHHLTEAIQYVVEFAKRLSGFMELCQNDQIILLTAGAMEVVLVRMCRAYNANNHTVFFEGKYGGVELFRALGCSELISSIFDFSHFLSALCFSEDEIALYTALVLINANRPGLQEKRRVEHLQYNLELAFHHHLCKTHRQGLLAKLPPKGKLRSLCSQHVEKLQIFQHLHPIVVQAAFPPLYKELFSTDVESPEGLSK
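Drosophila S2 cells stably expressing Gal4-DBD/mouse RORγ fusion under metallothionein promoter plus UAS-luciferase; compound 1 h, then 700 uM CuSO4 induction for 20 h at ambient temperature; inhibition read as reduced luminescence.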
Starred values were filed as active, the others as inactive; ? = inconclusive; / = no result shown; ! = not confirmed by another sample; [ ] = dose if it differs, or a comment. Calls come from the whole dose curve; as a rule, active = well fitted curve in the direction sought with a large enough effect; inconclusive = small, poorly fitted or top-dose-only effect, or another doubt; inactive = no such curve, though single readings can be large; an effect the other way counts as inactive or inconclusive. % is set by controls: 0 for no effect and ±100 for the full control effect; potency is the fitted concentration of half-maximal effect.

SMILES	Luc counter	VP16 counter	RORgamma inh
CNC(=O)c1c(NC(=O)c2nc3ccccc3s2)sc2c1CCC2	-3.3%	8.91µM*	7.08µM*
O=C(Nc1nc2ccccc2[nH]1)c1cccc([N+](=O)[O-])c1	-7.0%	?	0.891µM*
Cc1cc(C(=O)NC(Cc2ccccc2)C(=O)O)c(C)o1 (stereo not given)	/	-3.3%	7.1%
CN1CCN(CCCN2c3ccccc3Sc3ccc(C(F)(F)F)cc32)CC1	-1.9%	14.1µM*!	?
CCc1nc2ccc(C(=O)N3CCN(CC)CC3)cc2nc1CC	/	-6.4%	0.9%
Cc1ccc(/C([O-])=C(/C(=S)NCc2ccco2)[n+]2ccccc2)cc1	-2.2%	8.1%	-24.4%
O=C(O)c1cc(O)c2c(c1)C(=O)c1cc(O)cc(O)c1C2=O	?	?	6.31µM*!
CCOc1ccc(NC(=O)CC2C(=O)N(c3ccc(OC)cc3)C(=O)N2Cc2ccc(OC)cc2)cc1 (stereo not given)	0.0%	3.3%	39.0%
CCCNc1nc(C#N)nc(Nc2ccccc2)n1	/	9.4%	/
CC12C=C(/C=C/c3ccccc3)C(C)(C1)C(c1ccccc1)CC2=O (stereo not given)	/	-14.9%[10 µM]	11.4%[10 µM]
CC(C)CNC(=O)C(=O)NN=C1CCCCCC1	-1.6%	-7.2%	-2.3%
CCCn1c(N)c(C(=O)NS(=O)(=O)c2ccc(C)cc2)c(=O)n(C)c1=O	4.0%	?	?
O=C(N/N=C/c1cn(-c2ccccc2)nc1-c1cccnc1)c1ccccc1	-1.8%	-1.7%	5.62µM*
CCOC(=O)N1CCC(c2cc(=O)n3[nH]c(-c4ccccc4)cc3n2)CC1	2.8%	-8.2%	28.7%
Cc1ccc(S(=O)(=O)N2CCCCC2)cc1NC(=O)CNCc1ccco1	/	0.0%	5.7%
CC/C(=N\NC(=O)Cc1ccc(Br)cc1)c1cccs1	/	?	-14.8%
Nc1nc(CSc2nc3ccccc3s2)nc(N2CCCCC2)n1	-1.9%	12.6µM*	6.31µM*
C/C(=N\NC(=O)c1ccco1)c1ccc(NC(=O)c2cccs2)cc1	-3.3%	-20.8%	?
CC1=NN(C(=O)c2ccc(Br)cc2)C(O)(C(F)(F)OC(F)(F)F)C1 (stereo not given)	/	17.8µM*	11.2µM*
O=S1(=O)N=C(N/N=C/C=C/c2ccccc2)c2ccccc21	4.8%	0.631µM*	0.398µM*
O=C(NC1CCCCC1)c1ccc(CNc2ccccc2)o1	1.4%	-8.5%	26.3%
COc1cc2[nH]c3c(N4CCN(c5ccccn5)CC4)ncnc3c2cc1OC	1.4%	17.8µM*	?
Cc1cc(C)c2nc(C)cc(N/N=C/c3ccc(O)cc3)c2c1	/	4.47µM*	?
O=C(NC1CCCC1)c1cc(COc2ccc3ncccc3c2)on1	/	5.01µM*	?
CCCCCCCCCCCCC/C=C/[C@@H](O)[C@H](CO)NC(=O)CCCCC	/	-9.8%	4.2%
SMILES	Luc counter	VP16 counter	RORgamma inh
COc1ccc(N2C(S)=C(C#N)C(=O)NC23CCCCC3)cc1	-2.4%	?	?
O=C(O)c1cccc(COc2ccc(CO)cc2Cl)c1	-15.8%	5.01µM*	1.78µM*
O=C(CSCc1ccccc1Cl)Nc1ccc(C(=O)O)cc1	/	14.6%	5.4%
C=CCn1c(C)cc(C2=NNC(=NC(C)(C)C)SC2)c1C	?	10µM*	11.2µM*
CC(=O)Nc1ccc(NC(=O)CNS(=O)(=O)c2ccc(C)cc2)cc1	1.9%	?	10µM*
C=CCn1c(COc2ccccc2)nnc1SCC(=O)N/N=C/c1cc(Cl)ccc1O	1.2%	?	12.6µM*
CC1CCCC(NC(=O)Cc2ccc(Br)cc2)C1C (stereo not given)	-2.5%	2.0%	-43.6%
N#CCCn1c(=O)c(-c2ccccc2)nc2cnc(OCc3ccccc3)nc21	1.2%	4.1%	-5.0%
Cc1ccccc1NC(=O)CCC(=O)N/N=C/c1cc([N+](=O)[O-])ccc1O	0.5%	?	3.98µM*
CC(C)CN1CC2(CCN(C(=O)c3cccc(F)c3)CC2)C1	-4.2%	10.0%	-5.2%
CCOc1cc(C(=O)NCC2CCCO2)cc(OCC)c1OCC (stereo not given)	2.4%	-1.1%	0.0%
COCCCN=C1NN=C(c2cc(C)n(Cc3ccco3)c2C)CS1	0.0%	?	?
Cc1ccc(NC(=S)NCCCN2CCOCC2)cc1C	/	-94.5%	-44.9%
CC1CC(=S)Nc2ccccc2N1C(=O)Nc1ccccc1 (stereo not given)	0.8%	?	10µM*
CCOC(=O)N1CCC(c2cc(=O)n3[nH]c(C)c(-c4ccc(F)cc4)c3n2)CC1	2.6%	12.6µM*	10µM*
Fc1cccc(COc2ccccc2C(=S)N2CCCC2)c1	0.0%	2.9%	11.2µM*
CN(C)c1ccc(/C=N/NC(=O)c2ccc(CN3CCOCC3)cc2)cc1Br	-2.6%	16.1%	8.2%
CCn1c(=O)c(C(=O)NCc2ccc(OC)cc2)c(O)c2ccccc21	-0.4%	?	-12.3%
COc1ccc(C)cc1NC(=O)CN(C)S(=O)(=O)c1cnc[nH]1	-5.2%	1.1%	5.0%
Cc1ccc(N/C=C(\C#N)S(=O)(=O)c2ccccc2)cc1	1.2%	-2.4%	32.4%
Cc1cc(C(=O)N/N=C/c2ccc(C)s2)n[nH]1	/	-9.0%	-7.2%
CCOc1ccc(-n2c(-c3ccc(Br)cc3)c[n+]3c2CCCCC3)cc1	2.0%	22.4µM*	?
COC(=O)c1ccc(N(CC(=O)NC2CCCCC2)C(=O)CNC(=O)c2ccco2)cc1	/	5.2%	21.3%
O=C1COc2ccc(C(=O)CSc3ccccc3C(=O)O)cc2N1	/	-21.9%	-18.0%
COc1ccc(C2NC(=S)NC(C)=C2C(=O)c2ccccc2)cc1OC (stereo not given)	-1.7%	5.0%	-33.1%
SMILES	Luc counter	VP16 counter	RORgamma inh
COCCCNC(=O)CCN1N=C(c2ccccc2)CCC1=O	/	5.5%	-9.7%
CC(=O)Nc1ccc(SCC(c2ccccc2)N2CCN(C)CCC2=O)cc1 (stereo not given)	/	2.2%	-18.5%
CN(C)c1nc(SCc2ccccc2Cl)nc2c1CCCC2	3.9%	7.1%[0.365 µM]	7.94µM*
C=CCn1c(=O)c(C(=O)NCCc2ccccc2)c(O)c2ccccc21	1.6%	?	14.1µM*
Cc1ccc(C2C=NN(c3ccccc3)C2=O)cc1 (stereo not given)	-2.6%	-13.6%	-17.6%
CC(C)c1ccc(N2C(=O)CC(Sc3ncn[nH]3)C2=O)cc1 (stereo not given)	0.8%	?	?
CC(C)(C)OC(=O)N[C@@H](CC(=O)OCc1ccccc1)C(=O)O	0.0%	-7.6%	-0.5%
Cc1nnc(SCC(=O)Nc2nc3ccccc3s2)n(N)c1=O	3.4%	6.5%	13.6%
CS(=O)(=O)N1CCC(C(=O)Nc2cccc(C(F)(F)F)c2)CC1	-1.2%	-4.0%	-0.2%
O=C(N/N=C/c1ccc(O)cc1O)c1cc(-c2ccccc2)n[nH]1	1.2%	/	/

Source: PubChem (National Center for Advancing Translational Sciences (NCATS))
